# PubChem BioAssay (NCATS)
# Records with an inconclusive call do not appear. Values without a mark were called inactive. Calls come from the whole dose curve; as a rule, active = well fitted activation curve with a large enough effect; inconclusive = small, poorly fitted or top-dose-only effect; inactive = no such curve, though single readings can be large or run the other way.
# Molecular target: Cellular tumor antigen p53 (Homo sapiens) (UniProt P04637)
# Assay: Primary qHTS for small molecule compounds that upregulate eGFP-tagged delta133p53alpha (in N-terminal) cells. (AID 2060322);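 note: series mostly up to about 56 µM; 0% = DMSO vehicle and 100% = reference activator; nearly all actives have a fitted effect of over 75% in size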
# Details: NCI-H358 eGFP-delta133p53alpha fluorescence, 24 h; activation: active compounds read high
# How it was run: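 NCI-H358 cells pre-induced 24 h with 10 ng/ml doxycycline for eGFP-delta133p53alpha, plated dox-free and exposed 24 h at 37C to titrated compounds. Fixed, Hoechst-stained; gated GFP peak intensity by laser scanning cytometry, normalized to DMSO (0%) and 57.5 uM 5-azacytidine (100%).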
# Cellular tumor antigen p53 (Homo sapiens), sequence (P04637 whole entry, looked up): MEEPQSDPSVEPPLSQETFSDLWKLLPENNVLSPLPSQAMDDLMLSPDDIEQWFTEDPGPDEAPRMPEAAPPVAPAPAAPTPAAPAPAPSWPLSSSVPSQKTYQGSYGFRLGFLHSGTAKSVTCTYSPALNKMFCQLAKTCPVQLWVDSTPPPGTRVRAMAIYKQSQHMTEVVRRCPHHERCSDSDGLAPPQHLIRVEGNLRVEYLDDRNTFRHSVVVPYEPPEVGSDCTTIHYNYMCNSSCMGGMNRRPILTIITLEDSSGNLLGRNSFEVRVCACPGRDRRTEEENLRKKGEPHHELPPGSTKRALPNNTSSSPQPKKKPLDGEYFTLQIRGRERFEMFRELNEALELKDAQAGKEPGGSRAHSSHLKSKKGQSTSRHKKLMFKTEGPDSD
row,SMILES,activation
1,COC1=CC(C)=C[C@@H](C)[C@@H](O)[C@@H](C)CC(C)=CC=C[C@H](OC)[C@H]([C@@H](C)[C@@H](O)[C@H](C)[C@@]2(O)C[C@@H](O)[C@H](C)[C@@H](C(C)C)O2)OC1=O,6.87%
2,CC(C)(C)NCC(O)c1cc(Cl)c(N)c(Cl)c1 (stereo not given),-6.21%
3,O=C(N/N=C/c1ccc([N+](=O)[O-])o1)c1cc([N+](=O)[O-])cc([N+](=O)[O-])c1O,-6.21%
4,CCN(Cc1ccc(Cl)nc1)/C(=C/[N+](=O)[O-])NC,-24.3%
5,COCC(=O)N(c1c(C)cccc1C)C(C)C(=O)OC (stereo not given),18.6%
6,CC(C)NCC(O)c1ccccc1Cl (stereo not given),21.8%
7,C[C@H](N)[C@H](O)c1ccc(O)c(O)c1,-36.8%
8,CCN[C@@H](C)Cc1ccccc1,-10.7%
9,OCCOc1ccccc1,-20.9%
10,O=c1n(Cl)c(=O)n(Cl)c(=O)n1Cl,6.21%
11,O=c1[nH]c2cc(Cl)ccc2n1C1CCNCC1,9.6%
12,Fc1cc(Br)ccc1CBr,-29.9%
13,C[C@]12CC[C@H]3[C@@H](CCC4=CC(=O)CC[C@@H]43)[C@@H]1CC[C@@H]2O,-0.837%
14,C[N+]1(CCF)[C@@H]2CC[C@H]1CC(OC(=O)C(O)(c1ccccc1)c1ccccc1)C2 (stereo not given in full),5.08%
15,C[C@H]1C(=O)O[C@@H]2CCN3CC=C(COC(=O)[C@](C)(O)[C@]1(C)O)[C@H]23,-36.8%
